The list is not random: actives were taken first. Their share in the collection is about 2.7%.
Nrf2 activator: activates Nrf2 signaling | AREc32 ARE-luciferase reporter (MCF7-derived line), luminescence, 24 h | Potency, µM (titrated, usually from 46.1 µM), without a hit: at the top dose activation, hits mostly activators | 0.31% of 410,000 active; further: potency means the concentration at half of the fitted maximal effect; % of control where 0% means no effect; nearly all actives have a fitted effect of over 65% in size
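Each well held 1000 AREc32 cells, which were incubated with compound for 24 hr at 37 deg C after overnight attachment, and ARE reporter activity was quantified by firefly luciferase luminescence.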
LDHA block: inhibitors of human lactate dehydrogenase A | P00338 | purified LDHA, NADH/diaphorase-resazurin fluorescence; hits give low values | activity change, % (values are at about 110 or 230 µM) | 0.15% of 480,000 active | AID 1347041; in the data active means activity change below about -30%; inconclusive means mostly about -25% to -30%;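 further: plate controls were DMSO wells for no effect and wells without enzyme for full effect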
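LDH5 2 nM; NADH 0.06 mM, pyruvate 0.2 mM; 200 mM Tris pH 7.4, EDTA, Tween-20; 5 min RT. Detection: diaphorase 0.133 mg/mL + resazurin 37 µM, fluorescence ex540/em590 at 0 and 20 min; normalized to enzyme-free and DMSO wells.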
ALOX12 inh: ALOX12 (human) lipoxygenase inhibition. P18054. purified 12hLO, xylenol orange hydroperoxide absorbance. Potency, µM (series often up to 108 µM), for the others: at the highest dose activity change, negative = inhibition, usual class: inhibitors. 1.1% of 580,000 active. AID 1671190; further: potency means the concentration at half of the fitted maximal effect; on the % scale 0 is the no-effect control and ±100 the full control effect
Target sequence (P18054 whole entry, looked up): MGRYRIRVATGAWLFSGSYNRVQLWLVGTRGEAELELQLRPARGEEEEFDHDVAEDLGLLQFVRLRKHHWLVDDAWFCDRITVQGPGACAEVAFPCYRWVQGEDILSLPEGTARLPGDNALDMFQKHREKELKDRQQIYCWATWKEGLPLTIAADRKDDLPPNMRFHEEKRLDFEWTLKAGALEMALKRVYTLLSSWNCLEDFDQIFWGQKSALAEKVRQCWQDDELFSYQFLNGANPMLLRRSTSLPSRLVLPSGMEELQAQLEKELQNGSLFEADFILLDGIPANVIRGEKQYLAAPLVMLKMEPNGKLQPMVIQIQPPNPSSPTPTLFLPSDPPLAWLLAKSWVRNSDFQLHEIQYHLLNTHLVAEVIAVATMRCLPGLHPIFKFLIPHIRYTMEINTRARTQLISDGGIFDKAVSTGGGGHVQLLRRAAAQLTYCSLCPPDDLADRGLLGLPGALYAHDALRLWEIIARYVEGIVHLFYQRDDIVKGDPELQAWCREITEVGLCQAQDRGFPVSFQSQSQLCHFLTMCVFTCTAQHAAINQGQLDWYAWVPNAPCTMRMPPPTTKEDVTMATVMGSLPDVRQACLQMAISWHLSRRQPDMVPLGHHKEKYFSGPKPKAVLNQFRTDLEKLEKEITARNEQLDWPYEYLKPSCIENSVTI
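Hydroperoxide product was detected by ferrous iron/xylenol orange as the 573 to 405 nm absorbance ratio. Arachidonic acid at 40 uM (final) was turned over for 30 min at room temperature by 150 nM human 12hLO, pH 7.0 Hepes buffer, after 15 min compound preincubation.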
IDH1 R132H inh: human IDH1 R132H inhibition. Potency, µM (series often up to 76.6 µM), without a hit: at the top dose activity change, negative = inhibition, most hits filed as inhibitors. O75874. 0.093% of 390,000 active. IDH1-R132H enzyme, NADPH consumption, diaphorase/resazurin fluorescence; further: potency means the concentration at half of the fitted maximal effect; on the % scale 0 is the no-effect control and ±100 the full control effect; nearly all actives have a fitted effect of over 65% in size
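IDH1-R132H (0.5 ug/mL) preincubated 30 min with compound, then NADPH (0.016 mM) and alpha-KG (2 mM) added; 80 min at RT, pH 7.5. Remaining NADPH coupled via diaphorase/resazurin to fluorescence (540/590 nm); concentration-response curves normalized to no-enzyme control.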
Nrf2 block: blocks Nrf2 signaling | A549 ARE-Fluc reporter, luciferase luminescence, 18-24 h | Potency, µM (top dose mostly 46 µM), for inactives: at the highest dose activity change, negative = inhibition, most hits filed as inhibitors | 2.1% of 360,000 active; further: potency means the concentration at half of the fitted maximal effect; on the % scale 0 is the no-effect control and ±100 the full control effect; nearly all actives have a fitted effect of over 60% in size
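Two sequential reads on A549 ARE_Fluc cells exposed to compound for 18-24 h: a CellTiter-Fluor fluorescence read for viability, then a luciferase luminescence read for Nrf2/ARE activity.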
A549 tox: A549 cytotoxicity, counter-screen for Nrf2 inhibitors | A549 ARE-Fluc cells, CellTiter-Fluor viability, 18-24 h | Potency, µM (highest dose often 46 µM), inactives show top-dose activity change, negative = cytotoxicity, actives largely listed as inhibitors | 0.16% of 390,000 active | AID 504648; further: potency means the concentration at half of the fitted maximal effect; on the % scale 0 is the no-effect control and ±100 the full control effect
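A549 ARE-Fluc cells in 5% FBS OPTI-MEM, 5000 cells/well, rested 2 h then exposed to compounds in concentration-response for 18-24 h at 37 °C. Viability by CellTiter-Fluor fluorescence (Ex 405/Em 525) after 30 min; luciferase luminescence (BugLite, 15 min, RT) read afterwards.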
An asterisk follows results filed as active; ? = inconclusive; / = not tested or not shown; [ ] = another dose, or the depositor's remark. Unless noted, the call rests on the fitted dose curve; in most records, active means well fitted curve in the direction sought with a large enough effect; inconclusive means small, poorly fitted or top-dose-only effect, or another doubt; inactive means no such curve, though single readings can be large; an effect the other way counts as inactive or inconclusive.

SMILES	Nrf2 activator	LDHA block	ALOX12 inh	IDH1 R132H inh	Nrf2 block	A549 tox
Cc1ccoc1C(=O)Nc1ccc2ccccc2c1	0%	3	-3%	6%	?	1%
Cc1ccc(S(=O)(=O)ON2C(=O)c3cccc4cccc(c34)C2=O)cc1	6%	0	-4%	4%	-3%	1%
Cc1ccc(C(C2=C(O)CC(C)(C)CC2=O)C2C(=O)CC(C)(C)CC2=O)s1 (stereo not drawn)	0%	-3	?	2%	-10%	-13%
CCOC(=O)Nc1ccc2c(c1)C(=NNC(=S)NC)c1ccccc1-2	-1%	-6	40µM*	-2%	/	/
COc1ccccc1N/C(N)=N/c1nc(CSc2ccc(C)cc2)cc(=O)[nH]1	1%	-3	-1%	3%	21µM*	-7%
Cc1cc2oc(=O)cc(CN3CCCCCC3)c2cc1C(C)C	/	?	18µM*	/	/	/
O=C(NCC(c1ccco1)N1CCc2ccccc2C1)c1ccc(Cl)cc1 (stereo not drawn)	0%	-10	14µM*	3%	14%	-3%
COC(C(=O)C(O)C(C)O)C1Cc2cc3cc(OC4CC(OC5CC(O)C(O)C(C)O5)C(O)C(C)O4)c(C)c(O)c3c(O)c2C(=O)C1OC1CC(OC2CC(OC3CC(C)(O)C(O)C(C)O3)C(O)C(C)O2)C(O)C(C)O1 (stereo not drawn)	/	10	/	/	/	/
CCSc1n[nH]c(=S)s1	2%	-7	45µM*	6%	-25%	-5%
COc1ccccc1OCc1cc(C(=O)N2CCN(C)C(c3ccccc3)C2)no1 (stereo not drawn)	5%	-6	3%	7%	?	6%
Cc1ccccc1CC(=O)N1CCC2(CC1)N(c1ccccc1)C(=O)CS2(=O)=O	/	/	34%	/	/	/
O=C(CCc1nc2ccccc2c(=O)[nH]1)N1CCCC1CC1CCCCC1 (stereo not drawn)	/	9	?	/	/	/
CC(Cc1ccccc1)=NNc1ccc([N+](=O)[O-])cc1[N+](=O)[O-]	3%	-5	-11%	0%	23µM*	?
COc1ccc(C(=O)Nc2cc3c(cc2N2CCCC2)n(C)c(=O)c(=O)n3C)cc1OC	4%	4	4%	6%	-1%	-2%
CCc1c(C)sc(NC(=O)c2ccc(C(C)(C)C)cc2)c1C#N	/	-1	?	/	/	/
Cc1cc2nc(-c3cccc(Br)c3)c(Cc3ccccc3)n2c(C)c1Br	11µM*	-8	?	/	/	/
Cc1c(C(=O)N2CCC(C)CC2)oc2ccc(S(=O)(=O)N3CCC4(CC3)OCCO4)cc12	0%	-10	1%	6%	21µM*	18%
Cc1ccc2nc(C)cc(C(=O)NCCN3CCCCC3)c2c1	/	-17	-8%	/	/	/
O=C(CCC(=O)N1CCC(c2noc3ccc(F)cc23)CC1)N1CCCC1	/	-1	9%	/	/	/
CC(CCN1CCC(CN2C(=S)NCC2Cc2ccccc2)CC1)c1ccccc1 (stereo not drawn)	0%	-11	?	29%	7%	2%
C#CC1(O)CCC2C3CCC4=CC(=O)CCC4C3CCC21C (stereo not drawn)	/	6	-2%	/	/	/
Cc1cc(-c2csc3nc[nH]c(=S)c23)cc(C)c1C	9%	-5	28µM*	-19%	23µM*	?
CCC(N)(CC)c1cn(CC2CCCN(S(C)(=O)=O)C2)nn1 (stereo not drawn)	/	/	20µM*	/	/	/
O=C(O)CC(C(=O)O)N1C(=O)/C(=C/C=C/c2ccco2)SC1=S (stereo not drawn)	0%	5	?	-1%	?	?
Cc1cc(C)cc(NC(=O)Nc2ccc3c(c2)N(C)C(=O)CS3)c1	3%	1	1%	-1%	?	12%
SMILES	Nrf2 activator	LDHA block	ALOX12 inh	IDH1 R132H inh	Nrf2 block	A549 tox
CS(=O)(=O)N(CC(=O)N1CCN(c2ccccc2)CC1)c1cccc(Br)c1	0%	-10	28µM*	3%	?	-20%
CCN1C(=NCCc2ccc(Br)cc2)N[C@@H](c2ccccc2)[C@H](C(=O)OC)[C@H]1C	-1%	-9	45µM*	-4%	13%	7%
CCOc1ccc(NC(=O)c2cnn(-c3ccc(F)cc3)c2-n2cccc2)cc1	/	4	-4%	/	/	/
CCN(CC)S(=O)(=O)c1cccc(NC(=O)c2ccc(-n3nc(C)cc3C)cc2)c1	1%	0	-3%	4%	18µM*	?
CC(=O)Nc1cccc(-c2csc(Nc3ccc(Cl)cn3)n2)c1	3%	-1	9%	9%	-11%	-11%
COC(=O)C1=C(C)NC(=S)NC1c1ccc(-c2cc(Cl)ccc2Cl)o1 (stereo not drawn)	4%	-2	18µM*	2%	-19%	?
CCn1c(=O)[nH]c2cc(C(=O)Nc3cc(C)cc(C)c3)ccc2c1=O	0%	-6	-24%	6%	16µM*	11%
c1ccc2sc(Sc3ncnc4sccc34)nc2c1	8.9µM*	-6	-8%	6%	?	0%
Cc1ccc(CC(S)C(=O)O)cc1C (stereo not drawn)	/	-5	?	/	/	/
O=C(CN1C(=O)/C(=C\c2ccccc2Cl)Sc2ccccc21)NCCCN1CCOCC1	?	-3	5%	3%	21µM*	?
CC1CC(C)(C)CC2(C1)NC(=O)N(CC(=O)N1CCN(Cc3ccc(C#N)cc3)CC1)C2=O (stereo not drawn)	0%	-8	-26%	-1%	1.8µM*	-14%
COc1cccc(OC)c1OCCCN1CCC(Cc2ccccc2)CC1	0%	-23	11µM*	4%	-20%	?

Compound activity: PubChem BioAssay, National Center for Advancing Translational Sciences (NCATS)
